Screening data (PubChem)
TDP1 cell noCPT: qHTS for Inhibitors of human tyrosyl-DNA phosphodiesterase 1 (TDP1): qHTS in cells in absence of CPT; Potency, µM (highest dose often 46.2 µM), for inactives: top-dose activity change, negative = growth inhibition, actives largely listed as inhibitors; DT40 Tdp1-/- hTDP1 cells, no CPT, ATP luminescence, 48 h; AID 686978, 2013; 15% of 420,000 active; further: potency means the concentration at half of the fitted maximal effect; nearly all actives have a fitted effect of over 55% in size
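Cells were dispensed at 400 per well, compounds added by pin tool, plates incubated ≥48 hr at 37 °C, then CellTiter-Glo added for 30 min at room temperature before luminescence reading. Line: DT40 Tdp1-/- complemented with hTDP1; camptothecin omitted.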
TDP1 cell CPT: growth inhibition of DT40 Tdp1-/-;hTDP1 cells with camptothecin (screen for TDP1 inhibitors) | 12% of 420,000 active | Potency, µM (highest dose often 46.2 µM), for inactives: top-dose activity change, negative = growth inhibition, most hits filed as inhibitors | chicken DT40 Tdp1-/-;hTDP1 cells + 20 nM CPT, ATP luminescence, 48 h | AID 686979; further: potency means the concentration at half of the fitted maximal effect; nearly all actives have a fitted effect of over 55% in size
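Chicken DT40 Tdp1-/- cells stably complemented with human TDP1 were seeded at 400 cells/well in medium containing 20 nM camptothecin, exposed to pin-transferred compounds, and grown at 37 °C for at least 48 hr. Viability was read as ATP luminescence.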
LDHA block: inhibitors of human lactate dehydrogenase A; 0.15% of 480,000 active; activity change, % (values are at about 110 or 230 µM); P00338; AID 1347041; purified LDHA, NADH/diaphorase-resazurin fluorescence; stronger effect = lower value; in the data active means activity change below about -30%; inconclusive means mostly about -25% to -30%;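 further: plate controls were DMSO wells for no effect and wells without enzyme for full effect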
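Human LDH5 (2 nM) was incubated with 0.06 mM NADH and 0.2 mM pyruvate for 5 min at room temperature in Tris pH 7.4. Remaining NADH was coupled through diaphorase/resazurin, and resorufin fluorescence was read at 0 and 20 min.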
IL-1B inflam inh: blocks inflammasome-driven IL-1 beta release; 4.7% of 360,000 active; AID 743279; THP-1 LPS/ATP IL-1B secretion, AlphaLISA, 16 h; stronger effect = lower value; activity change, % at 57.5 µM; in the data active means activity change below about -50%; inconclusive means mostly about -30% to -49%
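THP-1 cells pretreated 1 hr with compounds (up to 57.5 uM final), then stimulated with LPS (250 ng/mL final) plus ATP (1.25 mM final); secreted IL-1B measured by AlphaLISA after 16 hr, decreased signal indicating inhibition.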
Gal4-VP16 FLuc: Gal4-VP16 reporter inhibition counter-screen; Drosophila S2 Gal4-VP16 UAS-luciferase, luminescence, 20 h; AID 2546; 3.5% of 310,000 active; Potency, µM (top dose mostly 53.6 µM), inactives show at the highest dose activity, negative = inhibition, hits mostly inhibitors;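 further: Gal4-VP16 expression switched on by copper sulfate through the metallothionein promoter; potency means the concentration at half of the fitted maximal effect; nearly all actives have a fitted effect of over 50% in size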
RORg inh: inhibitors of mouse ROR gamma transcriptional activity. P51450. Drosophila S2 Gal4-RORgamma UAS-luciferase reporter, 20 h. Potency, µM (top dose mostly 53.6 µM), without a hit: at the top dose activity change, negative = inhibition, hits mostly inhibitors. 5.4% of 310,000 active. AID 2551; further: potency means the concentration at half of the fitted maximal effect; nearly all actives have a fitted effect of over 60% in size
Target sequence (P51450 whole entry, looked up, the tested form may be a part): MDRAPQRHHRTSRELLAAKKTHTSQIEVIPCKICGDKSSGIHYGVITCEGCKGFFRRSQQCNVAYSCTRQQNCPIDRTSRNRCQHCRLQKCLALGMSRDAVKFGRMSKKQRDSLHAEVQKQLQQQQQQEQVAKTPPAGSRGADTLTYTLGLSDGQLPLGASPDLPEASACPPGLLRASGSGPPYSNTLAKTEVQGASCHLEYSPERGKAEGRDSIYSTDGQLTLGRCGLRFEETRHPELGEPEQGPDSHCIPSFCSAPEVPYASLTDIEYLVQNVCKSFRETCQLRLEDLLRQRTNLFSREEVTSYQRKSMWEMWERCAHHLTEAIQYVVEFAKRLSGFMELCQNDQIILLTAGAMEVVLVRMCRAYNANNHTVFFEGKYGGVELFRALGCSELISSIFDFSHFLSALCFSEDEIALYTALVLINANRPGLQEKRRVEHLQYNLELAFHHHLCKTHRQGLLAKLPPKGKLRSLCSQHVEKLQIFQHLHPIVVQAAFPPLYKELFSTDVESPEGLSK
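Stable Schneider cell line, Gal4 DNA-binding domain fused to ROR gamma, UAS-luciferase. Cmpd 1 hr RT → CuSO4 700 uM final → 20 hr RT → luciferase reagent 10 min → luminescence.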
* hit, by the source's call; i = inactive; u = inconclusive; x = no result given; [ ] = remark or other dose. Only some compounds are listed: those with a hit (about 18% of all), similar ones and a draw of the others. Unless noted, the call rests on the fitted dose curve; in most records, active means well fitted curve in the direction sought with a large enough effect; inconclusive means small, poorly fitted or top-dose-only effect, or another doubt; inactive means no such curve, though single readings can be large; an effect the other way counts as inactive or inconclusive. Unless noted, on the % scale 0 is the no-effect control and ±100 the full control effect.

SMILES	TDP1 cell noCPT	TDP1 cell CPT	LDHA block	IL-1B inflam inh	Gal4-VP16 FLuc	RORg inh
CC(C)(C)c1ccc(C(=O)NCC(c2cccs2)S(=O)(=O)c2ccc(F)cc2)cc1 (stereo unspecified)	20.6µM*	18.4µM*	-5.5	x	x	x
CCC(C)NC(=O)CSc1nc2c(sc3ccccc32)c(=O)n1Cc1ccccc1Cl (stereo unspecified)	3.26µM*	u	-3.0	x	x	x
CCCc1nc2oc3c(NCc4ccccn4)ncnc3c2c2c1COC(C)(C)C2	14.6µM*	14.6µM*	-1.1	-10.0	-16.5%	1.5%
O=C(NCCc1cccc(F)c1)c1ccc(=O)[nH]c1	x	x	2.3	x	x	x
COc1ccc(S(=O)(=O)Nc2cc(SCC(=O)O)c(O)c3ccccc23)cc1	5.17µM*	3.26µM*	21.6	-58.7*	-20.7%	u
COc1ccc(Cl)cc1NC(=O)Cn1c(=O)oc2ccccc21	u	7.8%	-8.2	28.0	-14.5%	-10.6%
Cc1ccccc1OCCSc1nc2ccc(NC(=O)c3cccc(F)c3)cc2s1	11.6µM*	16.4µM*	-0.2	x	x	x
O=C(COc1cccc(F)c1)Nc1nc(-c2ccccn2)cs1	2.59µM*	5.17µM*	2.8	90.4	x	x
O=C1CC(N2CCOCC2)=NN1c1ccc([N+](=O)[O-])cc1	25.9µM*	u	8.1	-16.3	1.6%	u
CCOC(=O)NC(=O)/C(C#N)=N\Nc1cccc(Cl)c1	20.6µM*	23.1µM*	-17.0	3.0	-18.9%	26.8%
NC(=O)NC(=O)CSc1ncnc2ccccc12	x	x	4.2	x	x	x
O=C(Nc1ccc(C(F)(F)F)cc1)c1ccccc1	-13.7%	-6.8%	-0.6	-2.2	x	x
Cc1nc(N2CCCCC2)c2c(C)c(C(=O)Nc3cccc(C(F)(F)F)c3)sc2n1	u	u	-1.7	-7.7	u	-31.1%
C=CCn1cc(CN2CCC(C(=O)Nc3cccc(-c4cccc(Cl)c4)c3)CC2)c(C)n1	16.4µM*	16.4µM*	-3.1	-5.6	-4.0%	-38.7%
COc1ccccc1C1=NOC(C(=O)NCCc2ccccc2)C1 (stereo unspecified)	x	x	-0.6	x	x	x
CCOC(=O)N1CCC(NC(=O)c2cc3cc(C)ccc3[nH]2)CC1	x	x	-0.5	x	x	x
Cc1ccc2nc(-c3ccncc3)c(Nc3ccc(C(C)C)cc3)n2c1	7.31µM*	6.51µM*	-1.9	x	x	x
O=C(/C=C/c1cccc([N+](=O)[O-])c1)Nc1ccc(Cl)cn1	2.59µM*	u	-5.2	-8.0	0.5%	7.4%
COc1cccc(-c2cnc(C(O)c3cccc(CN4CCCCC4)c3)[nH]2)c1 (stereo unspecified)	-16.3%	u	-7.2	-7.8	x	x
CCC1CN(C)C2Cc3c([nH]c4ccccc34)C(=O)CC1C2C(=O)OC (stereo unspecified)	-38.4%	23.1µM*	3.7	7.2	0.6%	0.1%
COc1ccc(NC(=O)Cn2ccc3ccc(Cl)cc32)cc1	x	x	4.3	x	x	x
O=C(NC(=S)NNC(=O)[C@H]1C[C@@H]1c1ccccc1)c1ccc(F)cc1	13µM*	14.6µM*	-2.1	66.7	u	10µM*
Cc1ccc(C(NC(=O)N2CCOCC2)=C(Cl)Cl)cc1F	16.4µM*	6.51µM*	2.6	-100.9*	2.24µM*	22.4µM*
CCO[C@@H]1OC(C(=O)N2CCN(Cc3ccc4c(c3)OCO4)CC2)=C[C@H](c2csc3ccccc23)[C@H]1CCCO	23.1µM*	-88.6%	3.6	u	u	u
CC(C)(C)n1nnnc1C(c1cccnc1)N(Cc1ccccc1)Cc1ccco1 (stereo unspecified)	u	u	1.2	-20.3	-12.7%	-10.3%
SMILES	TDP1 cell noCPT	TDP1 cell CPT	LDHA block	IL-1B inflam inh	Gal4-VP16 FLuc	RORg inh
Cc1c(C(=O)c2ccc(Cl)cc2)oc2cc(NC(=O)c3ccncc3)ccc12	x	x	-11.3	x	x	x
CC1CCN(c2nc3c(c(=O)n(C)c(=O)n3C)n2CCSc2nc3ccccc3s2)CC1	20.6µM*	10.3µM*	-7.0	16.6	2.2%	-42.1%
COC(=O)/C=C/c1ccc2c(c1)S(=O)(=O)N(C1CCCC1)[C@H]2CC(=O)OC	u	0.631µM*	x	x	x	x
CC(=O)NCCNc1ncnc2ccc(-c3ccccc3C(F)(F)F)cc12	u	u	x	x	-4.7%	-12.2%
CCC/C(=N\NC(=O)c1ccc(C(C)(C)C)cc1)c1ccccc1	x	x	1.3	x	x	x
NCCCCCc1cn([C@@H](CO)C(=O)NCCCCCCCCCCC(=O)N2CCNCC2)nn1	9.5%	9.5%	-16.8	6.8	x	x
O=C(c1cccc([N+](=O)[O-])c1)N1c2ncnn2C2(CCCCC2)[C@@H]2CCCC[C@@H]21	8.2µM*	u	-4.6	x	x	x
CCN(CC)CCNC(=O)c1ccc(NC(=O)c2ccc(Cl)c(S(=O)(=O)N3CCCCCC3)c2)cc1	u	u	-7.2	-103.7*	u	u
N#C/C(=C/c1ccc(OC(F)F)cc1)c1nc2ccccc2[nH]1	x	x	-3.4	x	x	x
Nc1cc([N+](=O)[O-])ccc1Nc1ccccc1	6.51µM*	14.6µM*	-7.1	-102.8*	2.9%	u
S=c1[nH]nc(-c2cc(-c3ccccc3)n[nH]2)n1/N=C/c1ccc(Cl)cc1	-24.1%	-23.3%	0.4	105.5	u	u
Cc1ccccc1NC(=O)c1c(Cl)nc(C)c(Cl)c1C	-2.8%	2.8%	-3.5	16.5	-2.5%	12.3%
COC(=O)/C(=C\C(C#N)=C/N(C)C)C(C)=O	x	x	6.5	x	x	x
Cc1cn([C@@H](CCCCNC(=O)OC(C)(C)C)C(=O)NCCCCCCCCCCC(=O)N2CCN(C(=O)OC(C)(C)C)CC2)nn1	7.31µM*	8.2µM*	-0.5	-7.3	x	x
COc1ccc(C2C(C(N)=O)=C(C)Nc3nc(-c4cccc(C)c4)nn32)cc1 (stereo unspecified)	x	x	-9.6	x	x	x
COc1ccc(C2CC(c3ccccc3)=NN2S(=O)(=O)c2ccccc2)cc1 (stereo unspecified)	4.61µM*	7.31µM*	-4.3	0.0	4.47µM*	u
COc1ccc(CO/N=C/c2cc(OC)c(OC)c(OC)c2)cc1F	x	x	2.3	x	x	x
Cc1noc(CN(C)CC2COc3ccccc3O2)n1 (stereo unspecified)	x	x	1.8	x	x	x
COC(=O)c1ccc(Cl)cc1NC(=O)N1CC(C)Oc2ccc(C)cc21 (stereo unspecified)	x	x	0.4	x	x	x
